Active and inactive are the calls of the source.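 How the source made its calls, unless noted: active means compounds that lower viability of the colon cancer cells in the luminescence readout, with no numeric limit stated; inactive means the rest.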

Inhibition of viability and viability decrease (inhibition) data for 40 molecules are collected here from PubChem BioAssay.

A short description of the first experiment: HCT116 colon cancer cell growth inhibition, primary screen, CellTiter-Glo luminescence, NPC library (AID 1117342;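 active means compounds that lower survival of HCT116 colon cancer cells in the luminescence readout, no numeric limit stated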). The conditions noted are these: at 20 µM (top of the series). Background: Cellular ATP, detected with luciferase, serves as a proxy for viable cell number.
Regarding `CCO[C@H](Cc1ccc(OCCc2ccc(OS(C)(=O)=O)cc2)cc1)C(=O)O`, the inhibition of viability was -7.7% (inactive). Regarding `O=C(CCCN1CCC(O)(c2ccc(Cl)cc2)CC1)c1ccc(F)cc1`, the inhibition of viability was 63.5% (active). For `COc1ccc2c(c1)C(=O)N(CCc1ccc(S(=O)(=O)NC(=O)NC3CCCCC3)cc1)C(=O)C2(C)C`, the inhibition of viability was 68% (active). Still for that read-out and setting: to `CC12CCC(CC1)C(C)(C)O2` belongs 7.2% (inactive); to `C[C@@H](c1ncncc1F)C(O)(Cn1cncn1)c1ccc(F)cc1F` (some centres undefined), 11.9% (inactive). The same measure, in the same setting: then `CC(C)(C)NCC(O)c1ccc(O)c(CO)c1` (centres undefined), with -1.7% (active); and `CCN(CC)CCOc1ccc(Cc2ccccc2)cc1`, with 67.4% (active).

Turning to `COc1ccc2cc([C@H](C)C(=O)O)ccc2c1`, the inhibition of viability was -1.1% (inactive). On the same count and under the same terms, then `COc1c2occc2cc2ccc(=O)oc12`, with 8.3% (inactive); and `NC(=O)c1cccnc1`, with 11.2% (inactive); and `COCCOCC(OC)OC`, with 12.5% (inactive). On to `CN/C(=C\[N+](=O)[O-])NCCSCc1ccc(CN(C)C)o1`, for which the inhibition of viability was 2.23% (inactive).

For the molecule `CO[C@]1(NC(=O)CSC(F)F)C(=O)N2C(C(=O)O)=C(CSc3nnnn3CCO)CO[C@H]21`, the inhibition of viability is -0.4% (inactive).

`CNCCCN1c2ccccc2CCc2ccccc21`: the inhibition of viability was 37.5% (inactive). Still for that read-out and setting: to `CN1C(=O)CC[C@H]1c1cccnc1` belongs 12.8% (inactive). On the same count and under the same terms, to `CCCC(=O)Nc1ccc(OCC(O)CNC(C)C)c(C(C)=O)c1` (centres undefined) belongs 2.87% (inactive). Regarding `O=C(O)CCc1nc(-c2ccccc2)c(-c2ccccc2)o1`, the inhibition of viability was 9.15% (inactive). On the same count and under the same terms, to `CC(C)OC(=O)C(C)(C)Oc1ccc(C(=O)c2ccc(Cl)cc2)cc1` belongs 81.4% (active); to `O=C(O)C1CCC1`, 13.6% (inactive); to `CCN(CC)CC(=O)Nc1c(C)cc(C)cc1C`, 4.6% (inactive). Same read-out and setting: to `CC(C(=O)O)c1cccc(C(=O)c2ccccc2)c1` (centres undefined) belongs 1.73% (inactive); to `CN1CCN(C2=Nc3cc(Cl)ccc3Nc3ccccc32)CC1`, 63% (active). Take `Oc1ccc(O)cc1`: the inhibition of viability was -47.7% (inactive). `COC(=O)C1=C(C)NC(C)=C(C(=O)OC)C1c1ccccc1[N+](=O)[O-]`: the inhibition of viability is 58.7% (active).

The next experiment can be described thus: CellTiter-Glo luminescent readout of SW480 viability loss, NPC library primary (AID 1117343). To be noted: CellTiter-Glo luminescence; at 20 µM (top of the series) unless noted.
In the case of `COCCCOc1ccnc(CS(=O)c2nc3ccccc3[nH]2)c1C` (centres undefined), the viability decrease (inhibition) is 4.6% (inactive). Consider `N=c1nc(N2CCCCC2)cc(N)n1O`, for which the viability decrease (inhibition) is -3.9% (inactive). On the same count and under the same terms, to `Cc1ccc(-n2nc(C(C)(C)C)cc2NC(=O)Nc2ccc(OCCN3CCOCC3)c3ccccc23)cc1` belongs 64.1% (active); to `CC(C)CCCC(C)NCCC(C)C` (centres undefined), -8.8% (inactive); to `CC(C)NCC(O)COc1cccc2[nH]ccc12` (centres undefined), -0.7% (inactive). Same read-out and setting: to `COc1ccccc1N1CCN(CCCCNC(=O)c2ccc(-c3ccc(C(C)=O)cc3)cc2)CC1` belongs 69.7% (active); to `CCn1cc(C(=O)O)c(=O)c2ccc(C)nc21`, 30.9% (inactive). `CN(C)C(=O)C(CCN1CCC(O)(c2ccc(Cl)cc2)CC1)(c1ccccc1)c1ccccc1`: the viability decrease (inhibition) is 99.6% (active). On the same count and under the same terms, then `Cc1cc(NS(=O)(=O)c2ccc(N)cc2)no1`, with -7.9% (inactive). `CC(C)(C)NC(=O)[C@@H]1C[C@@H]2CCCC[C@H]2CN1C[C@@H](O)[C@H](Cc1ccccc1)NC(=O)[C@H](CC(N)=O)NC(=O)c1ccc2ccccc2n1`: the viability decrease (inhibition) is 92.3% (active). On the same count and under the same terms, then `CCCC(CCC)C(=O)O`, with -4.3% (inactive). The same measure, in the same setting: then `O=C1CN(/N=C/c2ccc([N+](=O)[O-])o2)C(=O)N1`, with 46.4% (active). The same measure, in the same setting: then `COc1cc(Cc2cnc(N)nc2N)cc(OC)c1OC`, with 39.7% (inactive).

Regarding `COC(=O)C1=C(C)NC(C)=C(C(=O)OCCN(C)Cc2ccccc2)C1c1cccc([N+](=O)[O-])c1` (centres undefined), the viability decrease (inhibition) is 126% (active).

In the case of `C[C@@H](C1=C(CCN(C)C)Cc2ccccc21)c1ccccn1`, the viability decrease (inhibition) is 63.6% (active). On the same count and under the same terms, to `Cc1cc(-n2nc3ccc(Cl)cc3n2)c(O)c(C(C)(C)C)c1` belongs 1.3% (inactive); to `CCO[C@H](Cc1ccc(OCCc2ccc(OS(C)(=O)=O)cc2)cc1)C(=O)O`, -5.9% (inactive). In the case of `O=C(CCCN1CCC(O)(c2ccc(Cl)cc2)CC1)c1ccc(F)cc1`, the viability decrease (inhibition) is 66.8% (active). Take `COc1ccc2c(c1)C(=O)N(CCc1ccc(S(=O)(=O)NC(=O)NC3CCCCC3)cc1)C(=O)C2(C)C`: the viability decrease (inhibition) is 87.1% (active).

As for `CC12CCC(CC1)C(C)(C)O2`, the viability decrease (inhibition) is 5% (inactive). Turning to `C[C@@H](c1ncncc1F)C(O)(Cn1cncn1)c1ccc(F)cc1F` (some centres undefined), the viability decrease (inhibition) is 4.6% (inactive). `CC(C)(C)NCC(O)c1ccc(O)c(CO)c1` (centres undefined): the viability decrease (inhibition) is -5.2% (inactive).

Consider `CCN(CC)CCOc1ccc(Cc2ccccc2)cc1`, for which the viability decrease (inhibition) is 83.4% (active).

Consider `COc1ccc2cc([C@H](C)C(=O)O)ccc2c1`, for which the viability decrease (inhibition) was 30.2% (inactive). On the same count and under the same terms, then `COc1c2occc2cc2ccc(=O)oc12`, with 26.9% (inactive); and `NC(=O)c1cccnc1`, with 1.3% (inactive); and `COCCOCC(OC)OC`, with -8.8% (inactive). In the case of `CN/C(=C\[N+](=O)[O-])NCCSCc1ccc(CN(C)C)o1`, the viability decrease (inhibition) is -25.8% (inactive). On the same count and under the same terms, to `CO[C@]1(NC(=O)CSC(F)F)C(=O)N2C(C(=O)O)=C(CSc3nnnn3CCO)CO[C@H]21` belongs -2.1% (inactive); to `CNCCCN1c2ccccc2CCc2ccccc21`, 104% (active); to `CN1C(=O)CC[C@H]1c1cccnc1`, -3% (inactive). Still for that read-out and setting: then `CCCC(=O)Nc1ccc(OCC(O)CNC(C)C)c(C(C)=O)c1` (centres undefined), with 15.1% (inactive); and `O=C(O)CCc1nc(-c2ccccc2)c(-c2ccccc2)o1`, with 8.7% (inactive); and `CC(C)OC(=O)C(C)(C)Oc1ccc(C(=O)c2ccc(Cl)cc2)cc1`, with 75.1% (active). Still for that read-out and setting: to `O=C(O)C1CCC1` belongs 1.4% (inactive); to `CCN(CC)CC(=O)Nc1c(C)cc(C)cc1C`, 6% (inactive); to `CC(C(=O)O)c1cccc(C(=O)c2ccccc2)c1` (centres undefined), 1.9% (inactive). As to `CN1CCN(C2=Nc3cc(Cl)ccc3Nc3ccccc32)CC1`, the viability decrease (inhibition) was 66.6% (active). On the same count and under the same terms, to `Oc1ccc(O)cc1` belongs 20.4% (inactive). As for `COC(=O)C1=C(C)NC(C)=C(C(=O)OC)C1c1ccccc1[N+](=O)[O-]`, the viability decrease (inhibition) is 136% (active).
